FLuc inh: inhibitors of firefly luciferase; P08659; purified firefly luciferase, luminescence, 8 min; Potency, µM (titrated, usually from 57.1 µM), without a hit: at the top dose activity change, negative = inhibition, actives largely listed as inhibitors; 2.2% of 72,000 active; also: potency is read from the fitted curve at half-maximal effect; % is scaled to controls: 0 for no effect and ±100 for the full control effect; nearly all actives have a fitted effect of over 40% in size
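Luminescence read-out after 8 min at room temperature; enzyme reaction used luciferin plus 10 uM ATP (linear range) in imidazole buffer pH 7.2 with KCl, MgCl2, Tween 20 and BSA. Each sample was run as a titration.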
IkB signaling: IkB pathway inhibition in ABC-DLBCL cells; ABC-DLBCL IkBa-CBG/CBR dual luciferase ratio, 4 h; response scale: scaled: untreated 0%, proteasome inhibitor 100%; Potency, µM (top dose mostly 57.1 µM), for inactives: top-dose IkBa stabilization activation; 0.04% of 110,000 active; AID 445; active = well fitted curve in the direction sought with a large enough effect in the signal ratio, not every such curve was filed as active; inconclusive = small, poorly fitted or top-dose-only effect, or a change in a side signal; the % refers to the signal ratio;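 also: potency is read from the fitted curve at half-maximal effect; the direction sought is a rising ratio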
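In this assay, an IκBα–CBG68 fusion accumulates when IKK-driven degradation is blocked; native CBR normalizes for cell number. OCI-Ly3 cells were treated 4 h with compound and doxycycline, then green and red light read after Chroma-Glo addition.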
p53ts 32C kill: cytotoxicity in p53ts cells at permissive temperature | H1299-p53A138V at 32C, ATP luminescence viability, 24 h | Potency, µM (titrated, usually from 46.1 µM), inactives show top-dose activity change, negative = cytotoxicity, usual class: cytotoxic | 0.93% of 130,000 active | AID 924;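 also: potency is read from the fitted curve at half-maximal effect; 0% = DMSO and -100% = full killing by reference compound; nearly all actives have a fitted effect of over 55% in size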
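Viability by ATPlite luminescence after 24 h compound treatment (up to 46 uM) at the permissive 32C. Cells are H1299 carrying p53 A138V. Scale runs from DMSO basal to 100 uM tamoxifen as full kill; AC50 from Hill fits.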
p53ts 39C tox: cytotoxicity in p53ts cells at nonpermissive temperature | H1299-p53A138V viability at 39C, ATP luminescence, 24 h | Potency, µM (doses to about 46.1 µM), for the others: at the top dose activity change, negative = cell killing, usual class: cytotoxic | 1.5% of 130,000 active; also: potency is read from the fitted curve at half-maximal effect; % is scaled to controls: 0 for no effect and ±100 for the full control effect; nearly all actives have a fitted effect of over 55% in size
Imprint erasure: inducers of genomic imprint erasure in mouse ES cells; 0.02% of 110,000 active; Potency, µM (series often up to 60.7 µM), for the others: at the highest dose activity change, positive = activation, actives largely listed as activators; mouse ES Peg3-LacZ reporter, beta-gal luminescence, 40 h; also: potency is read from the fitted curve at half-maximal effect
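Each well holds 300 Peg3LacZ-Neo (maternal) female ES cells incubated 40 h at 37C, 5% CO2. LacZ is measured by BetaGlo luminescence, with AC50 and maximum efficacy derived from dose-response curves.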
IMPase cell inh: IMPase inhibition in cells; 120,000 tested, under 10 active; CHO-M1 cells, IP1 accumulation, HTRF TR-FRET ratio; AID 901; P97697; inhibition (IP1 accumulation), % at 46.1 µM; active = well fitted curve in the direction sought with a large enough effect in the signal ratio, not every such curve was filed as active; inconclusive = small, poorly fitted or top-dose-only effect, or a change in a side signal; inactive = no such curve, though single readings can be large or run the other way; the % refers to the signal ratio;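 also: cells stimulated with carbachol in lithium chloride buffer; plate controls were DMSO basal wells for no effect and reference inhibitor wells for full effect; higher means more IMPase inhibition seen as more IP1 and lower FRET ratio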
Target sequence (P97697 whole entry, looked up): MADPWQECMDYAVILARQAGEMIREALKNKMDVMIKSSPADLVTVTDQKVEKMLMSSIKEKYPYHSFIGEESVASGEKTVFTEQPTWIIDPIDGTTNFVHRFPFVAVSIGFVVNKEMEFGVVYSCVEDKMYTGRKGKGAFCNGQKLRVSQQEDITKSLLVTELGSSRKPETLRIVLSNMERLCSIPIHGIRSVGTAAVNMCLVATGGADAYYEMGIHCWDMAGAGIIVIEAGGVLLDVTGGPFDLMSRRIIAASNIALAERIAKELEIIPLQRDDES
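Seeded CHO-M1 cells were dosed with compound at up to 46 uM, stimulated with carbachol for 30 min, then lysed in IP-One detection reagents. Higher IP1 lowers the TR-FRET signal.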
An asterisk follows results filed as active; u = inconclusive; x = not tested or not shown; ! = repeats disagree; [ ] = another dose, or the depositor's remark. Shown is part of a subset that was picked to be rich in hits. Unless noted, calls follow the shape of the dose curve; as a rule, active = well fitted curve in the direction sought with a large enough effect; inconclusive = small, poorly fitted or top-dose-only effect, or another doubt; inactive = no such curve, though single readings can be large; an effect the other way counts as inactive or inconclusive.

SMILES	FLuc inh	IkB signaling	p53ts 32C kill	p53ts 39C tox	Imprint erasure	IMPase cell inh
COc1cccc2[nH]c(-c3ccccn3)nc12	3.16µM*	2.2%[11.4 µM]	u	u	-82.3%[10.9 µM]	x
CCOC(=O)c1ccc(N/C=C/C(=O)c2ccco2)cc1	x	x	x	x	x	1.6
O=C1CCCC2CCCCN12 (stereo unspecified)	x	x	x	x	0.8%[97.3 µM]	x
Cc1cccc(-c2noc(-c3ccccc3C(=O)NCC3CCCO3)n2)c1 (stereo unspecified)	15.8µM*	-2.4%	-19.9%	-22.6%	-5.0%	10.7
COc1ccccc1Nc1nn2c(=O)c3ccc(C(=O)NCc4ccc(F)cc4)cc3nc2s1	x	-0.6%	3.16µM*	3.16µM*	-36.4%[10.9 µM]	x
CCc1c(C)c2ccc(O)c(CN3CCN(c4ccc(OC)cc4)CC3)c2oc1=O	x	-2.7%	u	7.94µM*	-13.7%[10.9 µM]	x
CCOC(=O)Cc1csc(NC(=O)CSc2nnc(-c3ccc(C)cc3)o2)n1	0.4%	0.5%	12.6µM*	7.94µM*	-7.8%	5.4
CCn1c(NCc2c[nH]c3ccccc23)nc2ccccc21	-20.1%	1.5%	-6.2%	-11.8%	-3.8%	x
CC(=O)O[C@H]1C(=O)[C@@]2(C)[C@H]([C@H](OC(=O)c3ccccc3)[C@]3(O)C[C@H](OC(=O)[C@H](O)[C@@H](NC(=O)c4ccccc4)c4ccccc4)C(C)=C1C3(C)C)[C@]1(OC(C)=O)CO[C@@H]1C[C@@H]2O	15.8µM*	0.3%	17.3%	36.4%	-16.5%	9.8
CCN(c1cccc(C)c1)C(CNS(=O)(=O)c1ccccc1)c1ccccc1 (stereo unspecified)	x	u	17.4%	12.6µM*	1.9%[10.9 µM]	x
COc1ccc(NC(=O)CN(c2ccc(C)cc2)S(=O)(=O)c2cccc3nonc23)cc1OC	x	-3.3%	2.7%	14.6%	-1.9%[10.9 µM]	x
c1ccc(-c2noc(-c3ccccc3-c3ccccc3)n2)cc1	x	x	x	x	x	0.9
CN1CCc2cccc3c2[C@@H]1Cc1ccc(O)c(O)c1-3	-4.0%[11.4 µM]	-0.5%[11.4 µM]	31.6µM*!	10µM*!	-23.2%	u
COCCNC(=O)CSc1nnc(NC(=O)Nc2ccc(C)cc2)s1	x	3.9%	11.2µM*	u	5.3%[10.9 µM]	x
c1ccc2c(CSCc3cccc4ccccc34)cccc2c1	1.5%[11.4 µM]	-0.8%[11.4 µM]	2.2%[9.22 µM]	-0.5%[9.22 µM]	-14.2%[10.9 µM]	x
N#Cc1c(-n2ncnc2-c2ccc(F)cc2)sc2c1CCCCC2	x	u	12.6µM*	12.6µM*	-22.0%[10.9 µM]	-9.7
CC(=O)Oc1ccc2c(c1C(C)C)CCC1C(C)(C)CCC[C@@]21C (stereo partly specified)	x	x	u	12.6µM*	-20.2%	x
Cc1ccc(-n2ncc3c(N4CCN(c5ccc(F)cc5)CC4)ncnc32)cc1	x	u	9.5%	-28.6%	-7.8%[10.9 µM]	x
CC(C)(C)C(=O)[C@H](C(c1ccccc1)N1CCOCC1)N1CCOCC1 (stereo partly specified)	x	x	x	x	-6.1%[10.9 µM]	x
Cc1ccc(NC(=O)C(C)Sc2nc3c(c(=O)[nH]2)CCCC3)cc1Cl (stereo unspecified)	x	-0.7%	7.4%	-18.0%	-16.5%[10.9 µM]	x
CCCn1c(C)cc(C(=O)COC(=O)c2ccc(Cl)c(S(=O)(=O)N3CCCC3)c2)c1C	12.6µM*	5.2%	u	u	-13.2%	-5.1
Nc1nc(SCC(=O)NCCCO)nc2sc3c(c12)CCC3	x	x	5.6%	-1.9%	x	-2.8
c1ccc(-c2ccc(-c3ccccn3)nn2)nc1	12.6µM*	u	12.6µM*	10µM*	-88.8%	-2.9
CN=c1scc(C)n1/N=C/c1ccc2c(c1)OCO2	3.98µM*	u	5.01µM*	5.01µM*	-84.7%	10.8
COc1cccc(NC(=O)c2cnc(SCC(=O)N3CCOCC3)n(C)c2=O)c1	x	u	9.6%	12.6µM*	-79.7%[10.9 µM]	x
Clc1ccccc1-c1nnc(COc2ccccc2)o1	x	-2.1%	-6.5%	-15.8%	-12.1%[10.9 µM]	x
CCCS(=O)(=O)NCCc1csc(-c2cccnc2)n1	-0.6%	-1.8%	10.4%	0.6%	-9.8%	x
O=C(Cc1ccc(F)cc1)NCCc1csc(-c2ccc(C(F)(F)F)cc2)n1	x	-2.7%	4.7%	20µM*	12.3%[10.9 µM]	x

Screening data deposited in PubChem by National Center for Advancing Translational Sciences (NCATS).
